Test results from PubChem BioAssay (NCATS).
“And” between values parts separate entries of the source, which are not always exact repeats. Equal values may be shown once. Inconclusive results are not listed. The source made the active and inactive calls. The call rests on the fitted dose curve; in most records, active means well fitted curve in the direction sought with a large enough effect; inconclusive means small, poorly fitted or top-dose-only effect, or another doubt; inactive means no such curve, though single readings can be large; an effect the other way counts as inactive or inconclusive. Where a SMILES comes first, the peptide text is derived from it. [ ]: non-standard residue; d: D form. Ala(indol-2-yl) = N[C@@H](Cc1cc2ccccc2[nH]1)C(=O)O; Aib = CC(C)(N)C(=O)O

Tests used:
[1] = Primary qHTS for inhibitors of nuclear receptor binding SET domain protein 2 (NSD2) in an isogenic RCH-ACV NSD2 p.E1099K mutant (9B) (AID 1645876); further: nearly all actives have a fitted effect of over 70% in size; further: potency means the concentration at half of the fitted maximal effect
[2] = Primary qHTS for inhibitors of nuclear receptor binding SET domain protein 2 (NSD2) in an RCH-ACV wild type WT cells (2C) (AID 1645877); further: nearly all actives have a fitted effect of over 70% in size; further: potency means the concentration at half of the fitted maximal effect
[3] = biological target: Phospholipid hydroperoxide glutathione peroxidase GPX4 (Homo sapiens) (UniProt P36969); test: Primary qHTS Assay for Inhibitors of Recombinant Selenoprotein Glutathione Peroxidase 4 (GPX4) (AID 1845192); further: nearly all actives have a fitted effect of over 65% in size; on activity change, negative = inhibition: on the % scale 0 is the no-effect control and ±100 the full control effect
Summary of the method: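 GR-coupled assay: recombinant GPX4 preincubated 30 min with compound at room temperature; final 200 nM GPX4, 1 mM GSH, 0.5 mM cumene hydroperoxide, 0.5 mM NADPH, 100 nM GR, 0.01% BSA, pH 7.5 Tris. NADPH fluorescence (340/450 nm) read at 0 and 15 min.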

[4] = biological target: Luciferin 4-monooxygenase (Photinus pyralis) (UniProt P08659); test: Primary firefly luciferase (FLuc) qHTS assay for identification of artifact compounds. (AID 1845220); conditions: outcome: dose series up to 54.1 µM unless noted; further: nearly all actives have a fitted effect of over 60% in size;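 on activity change, negative = inhibition: plate controls were DMSO vehicle for no effect and no enzyme for full effect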
Summary of the method: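 Titrated compounds were incubated 15 min at RT, protected from light, with luciferin and ATP at 10 uM; reaction started with 10 nM FLuc, luminescence imaged at 5 min, and concentration-response fitted by Hill equation.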

[5] = system: Nanoluciferase (engineered Oplophorus gracilirostris luciferase); test: Primary Nanoluciferase (NLuc) qHTS assay for identification of artifact compounds. (AID 1845222);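 further: NLuc secreted into diluted conditioned medium of S16 cells; 0% = DMSO and -100% = no enzyme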
Summary of the method: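 qHTS format, against NLuc in S16 cell-conditioned medium. Nano-Glo substrate 1:100 was added after 15 min at room temperature. Luminescence was taken after a further 5 min.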

CRL-7250 = normal cell line; test: Cytotoxic Profiling of Annotated Libraries Using Quantitative High-Throughput Screening (AID 1296008); conditions: Five cell lines viability, CellTiter-Glo ATP luminescence, 48-72 h; max response: hits give low values; further: nearly all actives have a fitted effect of over 60% in size; further: potency means the concentration at half of the fitted maximal effect; on max response: on the % scale 0 is the no-effect control and ±100 the full control effect
Summary of the method: (§1)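 Cells exposed to compounds for 48 or 72 hr at 37 degrees Celsius. Viability read as ATP-coupled luminescence with CellTiter-Glo after 10 min at room temperature.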

HEK293 = test: as above; conditions: Five cell lines viability, CellTiter-Glo ATP luminescence, 48-72 h; max response: hits give low values
Summary of the method: as §1

HaCat = test: as above; conditions: Five cell lines viability, CellTiter-Glo ATP luminescence, 48-72 h; max response: hits give low values
Summary of the method: as §1

NIH3T3 = test: as above; conditions: Five cell lines viability, CellTiter-Glo ATP luminescence, 48-72 h; max response: hits give low values
Summary of the method: as §1

C33A = test: Primary qHTS to identify gynecologic anti-cancer compounds using libraries of approved drugs and bioactive compounds (AID 1345084); conditions: Gynecologic cancer cell panel viability, ATPlite luminescence, 48 h; series mostly up to 57.5 µM; further: nearly all actives have a fitted effect of over 55% in size; further: potency means the concentration at half of the fitted maximal effect; on activity change, negative = cytotoxicity: on the % scale 0 is the no-effect control and ±100 the full control effect
Summary of the method: (§2)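 Five-point cytotoxicity, 48 h drug exposure at 37 C, 5% CO2, on cells seeded 16 h beforehand. ATP content read by ATPlite luminescence.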

CASKI = test: as above; conditions: Gynecologic cancer cell panel viability, ATPlite luminescence, 48 h; series mostly up to 57.5 µM
Summary of the method: as §2

Es-2 = test: as above; conditions: Gynecologic cancer cell panel viability, ATPlite luminescence, 48 h; series mostly up to 57.5 µM
Summary of the method: as §2

Hek293T = test: as above; conditions: Gynecologic cancer cell panel viability, ATPlite luminescence, 48 h, control line for the selectivity index; series mostly up to 57.5 µM
Summary of the method: as §2

PA-1 = test: as above; conditions: Gynecologic cancer cell panel viability, ATPlite luminescence, 48 h; series mostly up to 57.5 µM
Summary of the method: as §2

[6] = biological target: Glutathione peroxidase 1 (Homo sapiens) (UniProt P07203); test: Primary qHTS Assay for Inhibitors of Recombinant Selenoprotein Glutathione Peroxidase 1 (GPX1) (AID 1845191); further: nearly all actives have a fitted effect of over 65% in size
Summary of the method: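 GR-coupled assay: compounds preincubated 30 min at room temperature with GPX1, then reaction started with CHP; final 10 nM GPX1, 1 mM GSH, 0.5 mM CHP, 0.5 mM NADPH, 100 nM GR, 0.01% BSA, pH 7.5 Tris buffer. NADPH fluorescence (340/450 nm) read at 0 and 15 min.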

[7] = Primary fluorescence-based thiol-reactive (MSTI) qHTS assay for identification of artifact compounds. (AID 1845221); further: nearly all actives have a fitted effect of over 65% in size; further: potency means the concentration at half of the fitted maximal effect;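 on activity change, negative = thiol reactive: thiol-reactive compounds lower the probe fluorescence signal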
Summary of the method: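 Thiol-reactive compounds detected by quenching of 4 uM MSTI fluorescence (525/598 nm) after 1 h room-temperature dark incubation in PBS pH 7.4, 2% DMSO. qHTS titration; percent inhibition Hill-fitted against Acetyl-MSTI/MSTI controls.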

OV90 = test: Primary qHTS to identify gynecologic anti-cancer compounds using libraries of approved drugs and bioactive compounds (AID 1345084); conditions: Gynecologic cancer cell panel viability, ATPlite luminescence, 48 h; series mostly up to 57.5 µM; further: nearly all actives have a fitted effect of over 55% in size; further: potency means the concentration at half of the fitted maximal effect
Summary of the method: as §2

Tov-21-G = test: as above; conditions: Gynecologic cancer cell panel viability, ATPlite luminescence, 48 h; series mostly up to 57.5 µM
Summary of the method: as §2

Tov112D = test: as above; conditions: Gynecologic cancer cell panel viability, ATPlite luminescence, 48 h; series mostly up to 57.5 µM
Summary of the method: as §2

KB-3-1 = test: Cytotoxic Profiling of Annotated Libraries Using Quantitative High-Throughput Screening (AID 1296008); conditions: Five cell lines viability, CellTiter-Glo ATP luminescence, 48-72 h; max response: hits give low values; further: nearly all actives have a fitted effect of over 60% in size; further: potency means the concentration at half of the fitted maximal effect; on max response: on the % scale 0 is the no-effect control and ±100 the full control effect
Summary of the method: as §1

Sequence of Glutathione peroxidase 1 (Homo sapiens) (P07203 whole entry, looked up): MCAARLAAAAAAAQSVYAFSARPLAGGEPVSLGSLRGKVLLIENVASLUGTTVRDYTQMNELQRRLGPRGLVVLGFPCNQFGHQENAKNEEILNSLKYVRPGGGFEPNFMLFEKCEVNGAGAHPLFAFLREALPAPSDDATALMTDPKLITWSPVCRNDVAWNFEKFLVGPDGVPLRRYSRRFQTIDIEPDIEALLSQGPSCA
Sequence of Phospholipid hydroperoxide glutathione peroxidase GPX4 (Homo sapiens) (P36969 whole entry, looked up): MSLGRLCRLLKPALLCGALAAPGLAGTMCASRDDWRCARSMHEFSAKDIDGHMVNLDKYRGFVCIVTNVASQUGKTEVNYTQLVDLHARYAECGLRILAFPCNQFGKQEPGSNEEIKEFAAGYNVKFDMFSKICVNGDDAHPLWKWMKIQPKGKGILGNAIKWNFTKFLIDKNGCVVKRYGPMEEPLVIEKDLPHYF

Cc1sc2c(c1C)C(c1ccc(Cl)cc1)=NC(CC(=O)Nc1ccc(O)cc1)c1nnc(C)n1-2 (configuration not stated)
inactive: Potency [3] | outcome [4] | Potency [5] | max response (HaCat) -9.94% | Potency (C33A) | Potency (CASKI) | Potency (Es-2) | Potency (Hek293T)
active: Potency [1] 129 nM and 263 nM | Potency [2] 129 nM and 296 nM | Potency (CRL-7250) 1.16 µM | Potency (HEK293) 1.46 µM | Potency (NIH3T3) 1.3 µM | Potency (PA-1) 1.78 µM

C[C@H]1CCC/C=C/C2C[C@H](O)C[C@H]2[C@H](O)/C=C/C(=O)O1 (some centres not stated)
inactive: Potency [6] | Potency [3] | outcome [4] | Potency [7]
active: Potency [1] 163 nM and 332 nM | Potency [2] 163 nM and 417 nM | Potency (CRL-7250) 0.0517 µM | Potency (HEK293) 0.58 µM | Potency (HaCat) 0.184 µM | Potency (NIH3T3) 5.17 µM | Potency (C33A) 0.631 µM | Potency (CASKI) 1 µM | Potency (Es-2) 0.316 µM | Potency (Hek293T) 0.891 µM | Potency (OV90) 0.316 µM | Potency (PA-1) 0.316 µM | Potency (Tov-21-G) 1 µM | Potency (Tov112D) 0.891 µM

N#Cc1cn([C@@H]2O[C@H](CO)[C@H](O)[C@@H]2O)c2ncnc(N)c12
inactive: Potency [6] | outcome [4] | Potency [5]
active: Potency [1] 12.9 nM | Potency [2] 7.3 nM | Potency (CRL-7250) 0.058 µM | Potency (HEK293) 0.0461 µM | Potency (HaCat) 0.092 µM | Potency (KB-3-1) 0.0366 µM | Potency (CASKI) 0.282 µM | Potency (Tov112D) 0.316 µM

C[C@]12CC[C@H](O[C@@H]3O[C@H](CO)[C@@H](O)[C@H](O)[C@H]3O[C@@H]3O[C@H](CO)[C@@H](O)[C@H](O)[C@H]3O)CC1=CC[C@@H]1[C@@H]2CC[C@]2(C)[C@@H](C3=CC(=O)OC3)CC[C@]12O
inactive: Potency [6] | Potency [3] | outcome [4] inactive [at 25.7 µM] | Potency [7] | Potency [5] | max response (HaCat) -17% | max response (NIH3T3) 1.49% | Potency (CASKI) | Potency (OV90)
active: Potency [1] 2160 nM | Potency [2] 4300 nM | Potency (CRL-7250) 3.85 µM | Potency (HEK293) 6.11 µM | Potency (Tov-21-G) 6.31 µM

OCc1nnc2n1-c1ccc(Cl)cc1C(c1ccccc1Cl)=NC2
inactive: Potency [1] | Potency [2] | Potency [6] | Potency [3] | outcome [4] | Potency [7] | Potency [5] | max response (CRL-7250) 0.641% | max response (HEK293) -7.41% | max response (HaCat) -38% | max response (KB-3-1) 8.98% | Potency (C33A) | Potency (CASKI) | Potency (Es-2) | Potency (Hek293T) | Potency (OV90) | Potency (Tov-21-G) | Potency (Tov112D)

Cc1ccccc1CN1CCC(N2CCC(n3c(=O)[nH]c4ccccc43)CC2)CC1
inactive: Potency [1] | Potency [2] | Potency [6] | Potency [3] | Potency [7] | Potency [5] | max response (HaCat) 0.939% | outcome (NIH3T3) | Potency (CASKI) | Potency (Es-2) | Potency (PA-1) | Potency (Tov-21-G) | Potency (Tov112D)
active: Potency (CRL-7250) 7.31 µM | Potency (HEK293) 6.51 µM

CCC1NC(=O)C2C(Cl)C(Cl)CN2C(=O)C(CC)NC(=O)CC(c2ccccc2)NC(=O)C(CO)NC1=O (configuration not stated)
inactive: Potency [6] | Potency [3] | outcome [4] | Potency [5] | max response (CRL-7250) 2.35% | max response (HEK293) -1.56% | outcome (HaCat) | outcome (NIH3T3) | Potency (C33A) | Potency (CASKI) | Potency (Es-2) | Potency (Hek293T) | Potency (OV90) | Potency (PA-1) | Potency (Tov112D)
active: Potency [7] 2.32 µM

CCC1C2CC3C4N(C)c5ccccc5C45CC(C2C5O)N3C1O (configuration not stated)
inactive: Potency [1] | Potency [2] | Potency [6] | Potency [3] | outcome [4] | Potency [5] | max response (CRL-7250) -9.12% | outcome (HEK293) | max response (KB-3-1) 6.75% | max response (NIH3T3) 2.24% | Potency (C33A) | Potency (CASKI) | Potency (Es-2) | Potency (Hek293T) | Potency (OV90) | Potency (PA-1) | Potency (Tov-21-G) | Potency (Tov112D)

O=C(CC1NCCC[C@H]1O)Cn1cnc2cc(Br)c(Cl)cc2c1=O (some centres not stated)
inactive: Potency [6] | Potency [3] | max response (CRL-7250) -5.15% | max response (HEK293) -10.4% | max response (HaCat) -11.7% | max response (KB-3-1) -10.5% | max response (NIH3T3) -4.52%

CCc1nn(C)c(C(=O)NCc2ccc(Oc3ccc(C)cc3)cc2)c1Cl
active: Potency [1] 817 nM | Potency (CRL-7250) 0.0065 µM | Potency (HEK293) 0.0073 µM | Potency (OV90) 0.631 µM
inactive: Potency [6] | Potency [3] | Potency [7] | Potency [5] | max response (HaCat) 1.94% | Potency (Es-2) | Potency (Tov-21-G) | Potency (Tov112D)

CC(C)(NC(=O)[C@@H](N)Cc1ccc(O)cc1)C(=O)N[C@@H](Cc1cc2ccccc2[nH]1)C(=O)N[C@@H](Cc1ccccc1)C(=O)O (H-Y[Aib][Ala(indol-2-yl)]F-OH)
inactive: activity change, negative = viability loss [1] -7% [at 9.23 µM] | activity change, negative = cell killing [2] -2.68% [at 9.23 µM] | activity, negative = inhibition [6] 0.29% [at 9.52 µM] | activity change, negative = inhibition [3] -0.548% [at 9.73 µM] | activity change, negative = inhibition [4] 1.26% [at 11.6 µM] | activity change, negative = thiol reactive [7] 54.2% [at 11.5 µM] | activity, negative = inhibition [5] 2.82% [at 11.6 µM] | max response (CRL-7250) -5.29% | max response (HEK293) -3.45% | max response (HaCat) -4.8% | outcome (KB-3-1) | activity change, negative = cytotoxicity (C33A) 17.2% [at 11.6 µM] | activity change, negative = cytotoxicity (CASKI) 4.29% [at 11.6 µM] | activity change, negative = cytotoxicity (Es-2) 0.783% [at 11.6 µM] | activity change, negative = cytotoxicity (Hek293T) -0.36% [at 11.6 µM] | activity change, negative = cytotoxicity (OV90) 2.67% [at 11.6 µM] | activity change, negative = cytotoxicity (PA-1) 2.34% [at 11.6 µM] | activity change, negative = cytotoxicity (Tov-21-G) 16.4% [at 11.6 µM] | activity change, negative = cytotoxicity (Tov112D) -10.9% [at 11.6 µM]
